# Reference: PubChem BioAssay AID1347075 (National Center for Advancing Translational Sciences (NCATS), 2019)
# Where “and” joins values, the source holds several entries; their conditions need not be identical. Identical values can stand only once. The campaign covered roughly 400,000 compounds. About 5,500 (1.4%) were called active. Another 9% or so got no clear call; they are omitted. Calls come from the whole dose curve; as a rule, active = well fitted cell-killing curve with a large enough effect; inconclusive = small, poorly fitted or top-dose-only effect, or effect the other way; inactive = flat fitted curve, though single readings scatter. The list comes from a sample in which actives are over-represented; it also holds similar structures and randomly drawn compounds. Entries that show only a call come without a potency.
# Assay: qHTS assay for MDR1-selective chemotherapeutics: Primary screen using the parental adenocarcinoma cell KB-3-1; note: nearly all actives have a fitted effect of over 60% in size
# Conditions: KB-3-1 viability, CellTiter-Glo ATP luminescence, 72 h; series mostly up to 46.1 µM
# Method in brief: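 Multi-concentration cytotoxicity screen in KB-3-1 cells grown in DMEM lacking phenol red with 10% FBS. After 72 h at 37 °C with compound, ATP-dependent luminescence was recorded.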
# Potency is the fitted concentration of half-maximal effect.
row,Compound,Potency
1,Cc1ccc(C(=O)Nc2ncccc2C)cc1S(=O)(=O)N1CCOCC1,inactive
2,CCOC(=O)c1ccc(-c2ccc(/C=C(\C#N)C(=O)Nc3ccc(C)cc3)o2)cc1,inactive
3,CCOC(=O)c1cc2c(=O)n3ccccc3nc2n(Cc2ccco2)c1=NC(=O)c1ccc(F)cc1,inactive
4,Cn1c(=O)c2c(ncn2CCc2ccccc2)n(C)c1=O,inactive
5,O=C(Nc1nc(-c2ccc3c(c2)OCO3)cs1)c1ccncc1,2.91 µM (active)
6,CCOc1ccc(CNC(=O)c2cccc(Nc3nc4ccccc4n4nnnc34)c2)cc1OC,inactive
7,CC1(C(=O)Nc2cccnc2)Cc2c(-c3ccccc3)ccnc2O1 (stereo not given),inactive
8,CC(=O)c1c(C)[nH]c(C(=O)COc2ccc3c(C)cc(=O)oc3c2)c1C,14.6 µM (active)
9,COC(=O)c1ccccc1NC(=O)c1cc(-c2ccccc2O)no1,inactive
10,COc1ccc(-c2nc3c(s2)CCc2onc(-c4ccc(OC)cc4)c2-3)cc1,20.6 µM (active)
11,CN(CCOc1ccc(CC2SC(=O)NC2=O)cc1)c1ccccn1 (stereo not given),inactive
12,CNc1cncc(-c2ccc(NS(C)(=O)=O)cc2)n1,2.91 µM (active)
13,Fc1ccc(-c2csc(-c3ccc(C4SCCS4)cc3)n2)cc1F,inactive
14,COc1ccc(CCNS(=O)(=O)c2ccc(C(=O)NCc3ccco3)cc2)cc1OC,inactive
15,Cc1ccc(Nc2nc3ccccc3nc2-n2nc(C)cc2C)c(Cl)c1,inactive
16,COc1cccc(CNC(=O)c2nnn(CC(=O)Nc3cc(C)ccc3C)c2N)c1,inactive
17,COc1ccc(-c2ccc3ncnc(NCc4cccs4)c3c2)cc1OC,inactive
18,CC1(Cc2ccccc2C#N)C(=O)Nc2ccc(-c3ccc4[nH]ccc4c3)cc21 (stereo not given),6.51 µM (active)
19,CNC(=O)C(NC(=O)c1ccccc1)=C(C)C,inactive
20,COc1ccc(-n2nnc(-c3nsc(NC(=O)c4ccc(C)c(C)c4)n3)c2C)cc1Cl,inactive
21,COC(=O)C1C(=O)c2c([nH]c(C(=O)OCCSC)c2C)CC1C (stereo not given),inactive
22,Cc1cccc(-n2ccnc2SCC(=O)Nc2cccc3ccccc23)c1C,inactive
23,Cc1ccc2oc(=O)c3cnn(CC(=O)N4CCN(c5cccc(Cl)c5)CC4)c3c2c1,inactive
24,Cc1ccc(C)c(N2C(=O)N(Cc3c(F)cccc3Cl)c3ccccc3S2(=O)=O)c1,inactive
25,CN1CCN(c2ccc(NC(=O)c3ccc4c(c3)OCCO4)cc2Cl)CC1,inactive

row,Compound,Potency
1,O=C(Nc1ccc(Cl)cc1)c1cnn2c1NC(=C1CC1)C=C2C(F)F,inactive
2,Cc1ccccc1CSCCNC(=O)C1CCN(S(=O)(=O)Cc2ccccc2)CC1,inactive
3,CC1CCCCN1CC(=O)N1CCCc2c1c(=O)oc1ccc(OCc3ccccc3)cc21 (stereo not given),inactive
4,Cc1cccc(NC(=O)CSc2nc3c([nH]c4ccccc43)c(=O)n2-c2cc(C)cc(C)c2)c1,inactive
5,Cc1c(/C=N/N2C(=O)C3C4C=CC(C4)C3C2=O)c2ccccc2n1C (stereo not given),inactive
6,Cn1c(=O)c2c(nc(Oc3ccc(C#N)cc3)n2Cc2ccc(Cl)cc2Cl)n(C)c1=O,inactive
7,CCOC(=O)C1=C(CCc2ccccc2)NC(=O)NC1c1ccc2ccccc2c1 (stereo not given),23.1 µM (active)
8,CCOC(=O)c1cc2ccccc2n1CC(=O)c1ccccc1,inactive
9,O=C(Nc1ccon1)c1nc[nH]c1C(=O)NCc1ccccc1,5.8 µM (active)
10,CCCCc1c(-c2ccc(Br)cc2)ncn1CCc1ccccc1OC,16.4 µM (active)
11,Cc1cccc(NC(=O)N2CCN(C)c3ncccc32)c1C,inactive
12,COc1cc(CNCCSc2nnnn2C)ccc1OCc1ccc(Cl)cc1Cl,inactive
13,CCC1CCCCN1S(=O)(=O)c1ccc(NC(=O)c2cc(=O)c3ccccc3o2)cc1 (stereo not given),inactive
14,NNC(=O)C1CCCn2c1nc1sc3c(c1c2=O)CCCC3 (stereo not given),inactive
15,O=C(NCCC1CCCCN1S(=O)(=O)c1cccs1)C(=O)Nc1ccc(F)cc1F (stereo not given),23.1 µM (active)
16,Cc1cccc(Cn2c(SCc3ccc(C(=O)N4CCC(C)CC4)cc3)nc3ccncc32)c1,23.1 µM (active)
17,COc1ccccc1-n1c(-c2ccc(C)cc2)cn2c3c(=O)n(C)c(=O)n(C)c3nc12,inactive
18,CCCCC12CN3CC(C)(CN(C1)C3c1ccc(O)c(OC)c1)C2=O (stereo not given),inactive
19,c1ccc(-c2cc(N3CCCCC3)c3ccccc3n2)cc1,inactive
20,O=C1CC(c2ccc(F)cc2F)c2cc3c(cc2N1)OCO3 (stereo not given),inactive
21,CC1=C(C(=O)Nc2ccccc2)C(c2ccc(C)cc2)n2nc(SCc3ccccc3C)nc2N1 (stereo not given),inactive
22,CCc1nc(N2CCN(C(C)=O)CC2)c2c3c(sc2n1)CCCC3,inactive
23,COc1cc(NS(=O)(=O)c2cccs2)cc(OC)c1,inactive
24,O=[N+]([O-])c1ccc(/C=C/c2ccc3cccnc3c2)cc1,inactive
25,O=S(=O)(CCc1nc2ccccc2o1)c1ccc(Cl)cc1,inactive

row,Compound,Potency
1,Cc1cc2n(n1)C(c1cc(C(C)(C)C)c(O)cc1O)Nc1ccccc1-2 (stereo not given),inactive
2,COCCNc1nc(N)c([N+](=O)[O-])c(N2CCCCCC2)n1,inactive
3,COc1cc(OC)c(N2CC(C(=O)Nc3cc(Cl)ccc3N3CCOCC3)CC2=O)cc1Cl (stereo not given),5.8 µM (active)
4,Cc1cccc(-c2ncc(CN3CCC(CO)(CCCc4ccccc4)CC3)cn2)c1,inactive
5,Cc1cccc(CC(=O)N2CC(=O)Nc3ccc(F)cc3C2c2ccccc2)c1 (stereo not given),inactive
6,CCc1ccccc1NC(=O)CSc1nc(C)c(C(=O)Nc2ccccc2)c(-c2ccc(Cl)cc2)c1C#N,inactive
7,COc1cccc(CNC(=O)c2ccc3c(Cl)c4c(nc3c2)CCCC4)c1,inactive
8,COc1cccc(-c2cc3nc(NCCOc4ccccc4Cl)n(C)c(=O)c3s2)c1,inactive
9,CCOC(=O)CSC1=Nc2ccccc2C2=NC(CCC(=O)NCc3ccc(F)cc3)C(=O)N12 (stereo not given),inactive
10,CCOc1ccc(N(CC)S(=O)(=O)N2CCCC(C(=O)NCc3ccc(SC)cc3)C2)cc1 (stereo not given),inactive
11,COc1cc(C2c3cc4c(cc3C(O)C3COC(=O)C23)OCO4)cc(OC)c1OC (stereo not given),146 nM (active) and 164 nM (active)
12,CCOc1ccc(-n2c(SCC(=O)Nc3cc(C(=O)O)ccc3Cl)nc3ccccc3c2=O)cc1,inactive
13,S=c1[nH]nc(-c2ccco2)n1/N=C/c1ccc(Br)s1,inactive
14,COc1cccc(CNC(=O)Cc2csc3nc(-c4ccccc4)cn23)c1,inactive
15,CCOc1ccc(CC(=O)NCCc2csc3nc(-c4ccccc4F)nn23)cc1,inactive
16,CCc1ccc(NC(=O)c2cc(S(=O)(=O)NC3CCCCCC3)ccc2F)cc1,inactive
17,COc1ccccc1CCNS(=O)(=O)c1cn(C)nc1C,inactive
18,Cn1c(=O)c2c(SCC(=O)N3CCc4ccccc43)nc(-c3ccc(Cl)cc3)nc2n(C)c1=O,inactive
19,CC1CCCCC1NC(=O)/C(C#N)=C/C=C/c1ccccc1[N+](=O)[O-] (stereo not given),5.8 µM (active)
20,Cc1cccc(C(=O)Nc2ccc(-c3nc4ccccc4s3)c(C)c2)c1,inactive
21,COc1ccc2c(c1)c(=Cc1ccc(N(C)C)cc1)c1cc(-c3ccccc3)[n+](C)n12,3.66 µM (active)
22,Cc1ccc2oc(C(=O)Nc3ccc(S(=O)(=O)N4CCCCCC4)cc3)cc(=O)c2c1,inactive
23,CC(NC(=O)c1ccccc1SCC(=O)N1CCCC1)c1ccccc1 (stereo not given),inactive
24,Cc1c2cnn(-c3ccccc3)c(=O)c2c(C)n1C(C)C(=O)Nc1ccc(Br)cc1F (stereo not given),inactive
25,CC(C)c1ccc(-c2noc(C3CCCN(S(C)(=O)=O)C3)n2)cc1 (stereo not given),20.6 µM (active)

row,Compound,Potency
1,COc1cc(OC)cc(C(=O)N[C@H](C(=O)Nc2nc3ccccc3[nH]2)C(C)C)c1,1.64 µM (active)
2,CC(=O)N1c2ccc(S(=O)(=O)N3CCCCCC3)cc2CC1C(=O)NCc1ccccc1C (stereo not given),inactive
3,CN(C)C(=O)c1coc2nc3ccccc3nc12,inactive
4,COc1cccc(Cn2c(SCc3ccc(C(=O)N4CCC(C)CC4)cc3)nc3ccncc32)c1,inactive
5,Cc1ccc(-c2noc(CSc3nnc(-c4ccc(Cl)cc4)n3C)n2)cc1,inactive
6,CN1C(=O)c2ccccc2Sc2ccc(NC(=O)Cc3ccc(Cl)cc3)cc21,inactive
7,CNCCCOc1cc2nc(N3CCCN(C)CC3)nc(NC3CCN(C)CC3)c2cc1OC,inactive
8,O=C(NCc1ccccc1Cl)c1cccn1-c1nnc(N2CCCCC2)s1,inactive
9,Cc1ccc2cccc(NC(=O)c3ccc(OC(C)C)cc3)c2n1,inactive
10,Cc1ccc2nc(COc3cccc(NC(=O)c4cccc(Cl)c4)c3)cc(=O)n2c1,inactive
11,CCOC(=O)C(=Cc1ccccc1)C(=O)c1ccccc1,20.6 µM (active)
12,COc1cc(C2CC(=O)Oc3cc(OC)c(OC)c(OC)c32)cc(OC)c1OC (stereo not given),inactive
13,c1ccc(Cc2cc[n+](Cc3ccccc3)cc2)cc1,18.4 µM (active)
14,CCC(C(=O)Nc1cc(OC)ccc1OC)n1c(=O)c(C(F)(F)F)nc2ccccc21 (stereo not given),inactive
15,CC(=O)c1cccc(NC(=O)c2nc(-c3ccccc3)n(-c3cccc(C)c3)n2)c1,inactive
16,Cc1cc2c(cc3c(SCc4cccc(Cl)c4)nnc(C)n32)o1,inactive
17,CCCC1=Nc2cc(C(=O)NCCN3CCCC3)ccc2Sc2ccccc21,inactive
18,C/C(=N\Nc1ccc(Cl)nn1)c1ccccc1O,14.6 µM (active)
19,CC(OC(=O)/C=C/c1ccccc1)C(=O)NC1CCCCC1C (stereo not given),inactive
20,O=S(=O)(Cc1ccc(Cl)cc1Cl)c1ccc(Cl)cc1,1.64 µM (active)
21,COc1cc2nc(C#Cc3nc4cc(OC)c(OC)cc4[nH]3)[nH]c2cc1OC,inactive
22,COc1ccc(CCN2C(=O)N(c3cccc(OC)c3)C(=O)C2CC(=O)Nc2ccccc2)cc1 (stereo not given),inactive
23,CCOCCOC(=O)C1=C(C)NC(=O)NC1c1ccc2c(c1)OCO2 (stereo not given),inactive
24,Cc1cccc(N2CCN(C(=O)c3cc4c(=O)oc5ccccc5c4s3)CC2C)c1 (stereo not given),inactive
25,Cc1cccc(OCCSc2nc3ccccc3n2CC(=O)N2CCCCC2)c1C,inactive
